{"source": "PubChem BioAssay AID449762", "about": "(Southern Research Specialized Biocontainment Screening …, 2010)", "note": "Out of some 330,000 compounds screened, about 1,900 (0.58%) were called active. Inconclusive results (about 4%) are left out. These entries were drawn from the full list. Measured potencies and affinities stand elsewhere. A number with no mark means an inactive call. No stated cut-off is given here; in the data, inconclusive means inhibition above about 70% without an active follow-up result; inactive means below that.", "data": [{"assay": "M. tuberculosis growth inhibition, HTS (AID 449762);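 further: bacterial growth assessed after seven days of incubation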", "details": "M. tuberculosis H37Rv growth inhibition, 7H9 media; at 25 µM; hits give high values", "units": {"inhibition": "%"}, "values": [{"smiles": "COC(=O)c1cc(C(=O)OC)[nH]n1", "inhibition": -0.31}, {"smiles": "COc1ccccc1NC(=O)N1CCCC1C(=O)NCc1ccccc1Cl", "note": "(stereo unspecified)", "inhibition": 3.2}, {"smiles": "Cc1ccc(S(=O)(=O)/N=C(\\CN2CCOCC2)N2CCOCC2)cc1", "inhibition": 2.72}, {"smiles": "Cc1ccc(S(=O)(=O)/N=C(\\CN2CCCCC2)N2CCOCC2)cc1", "inhibition": -3.15}, {"smiles": "CC(=O)c1c(C)[nH]c(C(=O)CSc2nc3ccccc3c(=O)n2CCCO)c1C", "inhibition": 10.8}, {"smiles": "O=C(NC1CCOCC1)C1CCC(=O)N(Cc2ccc(Cl)cc2)C1", "note": "(stereo unspecified)", "inhibition": -7.32}, {"smiles": "Cc1ccc(C(=O)C2CCOC(C)(C)C2)cc1", "note": "(stereo unspecified)", "inhibition": -6.79}, {"smiles": "Cc1ccc(-c2csc(NCCn3c(-c4ccncc4)nc4ccccc43)n2)cc1", "inhibition": -3.83}, {"smiles": "Cc1ccc(-c2csc(N3CCC[C@@H]3C(=O)NCCn3c(-c4ccncc4)nc4ccccc43)n2)cc1", "inhibition": 58.4}, {"smiles": "COc1cc2c(cc1OC)CN(C1CCC(C)CC1)CC2", "note": "(stereo unspecified)", "inhibition": 8.03}, {"smiles": "CC(C)N=C(NC#N)SCc1ccccc1F", "inhibition": -3.3}, {"smiles": "CCNc1nc(C)nc2c1oc1ccccc12", "inhibition": 2.03}, {"smiles": "COc1ccc(CCNc2nc(C)nc3c2oc2ccccc23)cc1OC", "inhibition": 2}, {"smiles": "COc1ccccc1NS(=O)(=O)c1cccc(C(=O)NN)c1", "inhibition": -5.02}, {"smiles": "COc1cc(NC(=O)Cc2ccc([N+](=O)[O-])cc2)c(C(=O)O)cc1OC", "inhibition": 20.1}, {"smiles": "COc1cc(C(=O)/C=C/c2cccnc2)ccc1O", "inhibition": 52.2}, {"smiles": "CN(C)c1ccc(C(=O)/C=C/c2cccnc2)cc1", "inhibition": -3.39}, {"smiles": "O=C(/C=C/c1cccnc1)c1ccc(O)cc1", "inhibition": 2.21}, {"smiles": "O=C(/C=C/c1cccnc1)c1ccccc1O", "inhibition": 4.14}, {"smiles": "Cc1ccc2nc(-c3ccc(NC(=O)CCS(=O)(=O)c4ccccc4)cc3)sc2c1", "inhibition": 1.52}, {"smiles": "O=C(CN(Cc1ccco1)C(=O)CNS(=O)(=O)c1ccccc1)NCc1ccccc1", "inhibition": 0.41}, {"smiles": "Cc1ccc(N2C(=O)C3C4C=CC(CNC(=S)Nc5ccc(Cl)cc5)(O4)C3C2=O)cc1", "note": "(stereo unspecified)", "inhibition": 0.99}, {"smiles": "Cc1ccc(NC(=O)Nc2ccc3c(c2)CCC3)c(C)c1", "inhibition": -10.3}, {"smiles": "Cc1ccc2[nH]c3nc(N/N=C/c4cccc(O)c4)nnc3c2c1", "inhibition": 3.58}, {"smiles": "O=Nc1ccc(NOC(=O)c2ccccc2)cc1", "inhibition": 14}, {"smiles": "Cc1ccc(C(=O)ONc2ccc(N=NC(=O)c3ccccc3O)cc2)cc1", "inhibition": 2.47}, {"smiles": "CCCn1c(C)cc(C(=O)CN2C(=O)c3cccc(N)c3C2=O)c1C", "inhibition": -10}, {"smiles": "Oc1ccc(Cl)cc1N=Nc1ccccc1", "inhibition": -8.24}, {"smiles": "COc1ccc(-c2[nH]ncc2N=Nc2ccccc2)cc1", "inhibition": 8.09}, {"smiles": "CCOC(=O)c1[nH]c2ccccc2c1NC(=O)c1ccc(Br)o1", "inhibition": -1.61}, {"smiles": "CN(C)c1ccc(/C=C/c2cccc[n+]2[O-])cc1", "inhibition": 1.21}, {"smiles": "CN(C)c1ccc(/C=C/c2cc[n+](C)cc2)cc1", "inhibition": 7.78}, {"smiles": "Cc1cc(C(=O)OCC(=O)Nc2cccc(F)c2)c(C)n1C1CC1", "inhibition": 0.41}, {"smiles": "CCN(CC)CCn1c(SCC(=O)Nc2ccc(F)cc2)nc2c(sc3ccccc32)c1=O", "inhibition": 4.95}, {"smiles": "CCN(CC)CCn1c(SCC(=O)NCc2ccccc2)nc2c(sc3ccccc32)c1=O", "inhibition": 6}, {"smiles": "COCCn1c(-c2ccccc2)cc(C(=O)O)c1C", "inhibition": 6.01}, {"smiles": "COc1ccc(CNC(=O)Nc2ccc(C)c(C)c2)cc1", "inhibition": -5.48}, {"smiles": "CC(=O)NC(=S)Nc1ccc(NC(=O)COc2ccc(Cl)cc2Cl)cc1", "inhibition": 0.45}, {"smiles": "CC(=O)Nc1ccc(NC(=O)COc2ccc(Cl)cc2Cl)cc1", "inhibition": -0.58}, {"smiles": "COC(=O)c1ccc(NC(=O)Cn2nc(SC)n(N)c2=S)cc1", "inhibition": -4.09}, {"smiles": "Cn1nc([N+](=O)[O-])nc1Sc1ccc(Cl)cc1", "inhibition": 0.18}, {"smiles": "Cc1ccc(Sc2nc([N+](=O)[O-])nn2C)cc1", "inhibition": 6.48}, {"smiles": "CC(=O)Nc1ccc(CN2CCN(CCc3ccccc3)C(CCO)C2)cc1", "note": "(stereo unspecified)", "inhibition": -3.1}, {"smiles": "CCCCS/C(N)=N/N=C/c1ccccc1O", "inhibition": 1.14}, {"smiles": "Cc1ccc(O)c(C=Nc2cc(C)ccc2O)c1", "inhibition": -4.69}, {"smiles": "COc1ccc(CCNc2nc(-c3ccc(O)cc3)cs2)cc1OC", "inhibition": 3.36}, {"smiles": "C=CCCC(=O)N1CCCC(C(=O)c2cccc(OC)c2)C1", "note": "(stereo unspecified)", "inhibition": 5.01}, {"smiles": "OC(CN1CCN(c2ccccc2)CC1)Cn1c2ccccc2c2ccccc21", "note": "(stereo unspecified)", "inhibition": 14.7}, {"smiles": "CN1CCN(CC(O)Cn2c3ccccc3c3ccccc32)CC1", "note": "(stereo unspecified)", "inhibition": 6.36}, {"smiles": "Cc1noc(C)c1COC(=O)c1ccc2c(c1)S(=O)(=O)c1ccccc1C2=O", "inhibition": -4.63}, {"smiles": "Brc1ccc2c(c1)C(c1cccs1)=NNC(c1cccnc1)=N2", "inhibition": 1.73}, {"smiles": "NC(=O)CC(NC(=O)Cc1ccc(Br)cc1)c1ccc(N2CCN(c3ccccn3)CC2)c([N+](=O)[O-])c1", "note": "(stereo unspecified)", "inhibition": 2.89}, {"smiles": "C[C@H](CO)N1C[C@H](C)[C@@H](CN(C)S(C)(=O)=O)Oc2c(NC(=O)C3CC3)cccc2C1=O", "inhibition": 1.46}, {"smiles": "CC(C)SC1=NC(C)(C)C=C(/C=C/c2ccc(Cl)cc2Cl)N1", "inhibition": 23.8}, {"smiles": "CCSC1=NC(C)(C)C=C(/C=C/c2ccc(Cl)cc2Cl)N1", "inhibition": 46.6}, {"smiles": "COc1ccc(C(=O)Nc2cccc([N+](=O)[O-])c2)cc1Br", "inhibition": -1.62}, {"smiles": "COc1nccc(-c2ccc(F)cc2)c1C#N", "inhibition": 6.03}, {"smiles": "COc1ccc2[nH]c3c(Cl)ncnc3c2c1", "inhibition": -0.24}, {"smiles": "COc1ccc2c(c1)[nH]c1c(C)nccc12", "inhibition": 34.6}, {"smiles": "COc1ccc(NC(C)C(=O)N/N=C/c2c(O)ccc3ccccc23)cc1", "note": "(stereo unspecified)", "inhibition": -2.98}, {"smiles": "CN(C)S(=O)(=O)N1CCCN(S(=O)(=O)N(C)C)CC1", "inhibition": -7.77}, {"smiles": "Cc1ccc(NC(=O)Cc2ccc(Cl)cc2)cc1S(=O)(=O)N1CCCCCC1", "inhibition": -4.17}, {"smiles": "CCCCC(=O)Nc1ccc(C)c(S(=O)(=O)N2CCCCCC2)c1", "inhibition": -1.76}, {"smiles": "Cc1c(NC(=O)CC2NC(=O)NC2=O)c(=O)n(-c2ccccc2)n1C", "note": "(stereo unspecified)", "inhibition": 4.59}, {"smiles": "Cc1ccc(NC(=O)CSc2nc(N)cc(=O)[nH]2)cc1S(=O)(=O)N1CCCCCC1", "inhibition": -1.26}, {"smiles": "Cc1ccc(S(=O)(=O)NNC(=O)c2ccc(O)cc2)cc1", "inhibition": 9.92}, {"smiles": "Cc1ccc(C(=O)NNS(=O)(=O)c2ccccc2[N+](=O)[O-])cc1", "inhibition": 4.03}, {"smiles": "C#CC[N+]1(C)C2CCC1CC(O)C2", "note": "(stereo unspecified)", "inhibition": 6.2}, {"smiles": "COC(=O)/C(=C\\c1c(OC)cc(OC)cc1OC)C(=O)c1ccc2c(c1)OCO2", "inhibition": 17}, {"smiles": "CCN1C(=O)CSc2ccc(C(=O)NCc3ccccc3)cc21", "inhibition": -4.41}, {"smiles": "CC(=O)n1cc(C=C2C(=O)NC(=O)NC2=O)c2ccccc21", "inhibition": 6.36}, {"smiles": "CC(=O)O/C(=C\\c1cn(C(C)=O)c2ccccc12)C(=O)O", "inhibition": -13.8}, {"smiles": "Cc1oc(-c2ccc(Cl)cc2)nc1CS(=O)CC(=O)NC1CCCC1", "note": "(stereo unspecified)", "inhibition": -1.04}, {"smiles": "Nc1[nH]n2c(=O)cc(-c3ccccc3)nc2c1N=Nc1ccc(S(N)(=O)=O)cc1", "inhibition": 6.74}, {"smiles": "COc1cccc(N=Nc2c(N)[nH]n3c(=O)cc(-c4ccccc4)nc23)c1", "inhibition": 54.1}, {"smiles": "Cc1ccc(CNc2nc3ccccc3n3cnnc23)cc1", "inhibition": -11.5}, {"smiles": "CCc1ccc(Nc2oc(C)cc(=O)c2C(C)=O)cc1", "inhibition": 70}, {"smiles": "C/C(=N\\N=C(/N)SC1CC(=O)N(c2ccccc2)C1=O)c1cccs1", "note": "(stereo unspecified)", "inhibition": -5.01}, {"smiles": "C/C(=N\\N=C(/N)SC1CC(=O)N(c2cccc(Cl)c2)C1=O)c1cccs1", "note": "(stereo unspecified)", "inhibition": 15.1}, {"smiles": "O=C(C1CC=CCC1)N1CCC(CO)(Cc2ccc(Cl)cc2)CC1", "note": "(stereo unspecified)", "inhibition": 14.7}, {"smiles": "CCCCNc1nc(Nc2ccc(C)c(Cl)c2)c2cnn(C)c2n1", "inhibition": 10.1}, {"smiles": "CCCNc1nc(Nc2ccc(C)c(Cl)c2)c2cnn(C)c2n1", "inhibition": 14.2}, {"smiles": "CC(C)(C)/C(Cn1cncn1)=N\\OC(=O)Nc1ccc(Cl)cc1", "inhibition": 11.8}, {"smiles": "CN(Cc1nccs1)C(=O)CC1C(=O)NCCN1Cc1ccc(-c2ccccc2)cc1", "note": "(stereo unspecified)", "inhibition": -5.55}, {"smiles": "Cc1nc2cc(C(=O)N3CCC4(CC3)OCCO4)ccc2n1-c1ccc(Br)cc1", "inhibition": 9.84}, {"smiles": "CC(C)OC(=O)CSc1nc(N2CCOCC2)c2c(c1C#N)CC(C)(C)OC2", "inhibition": 35.4}, {"smiles": "COC(=O)CSc1nc(N2CCOCC2)c2c(c1C#N)CC(C)(C)OC2", "inhibition": 4.99}, {"smiles": "Cc1ccc(N(C(=O)Cn2nnc(-c3ccc(F)cc3)n2)C(C(=O)NC(C)(C)C)c2ccncc2)cc1", "note": "(stereo unspecified)", "inhibition": 7.5}, {"smiles": "C#Cc1ccc(CN2CCN(Cc3ccsc3)C(CCO)C2)cc1", "note": "(stereo unspecified)", "inhibition": -1.98}, {"smiles": "N#CCCN(C(=O)COC(=O)CNC(=O)c1ccc(-c2ccccc2)cc1)c1ccc(F)cc1", "inhibition": 67.5}, {"smiles": "CCCCc1ccc(/C(C)=N/NC(=O)C2CCCC2)cc1", "inhibition": -4.47}, {"smiles": "C/C(=N\\NC(N)=S)c1ccccc1", "inhibition": 0.26}, {"smiles": "Cc1ccccc1C(=O)Nc1cccc(N)c1", "inhibition": -3.59}, {"smiles": "Cc1ccc(S(=O)(=O)NCCCCCC(=O)Nc2c(C)n(C)n(-c3ccccc3)c2=O)cc1", "inhibition": -4.12}, {"smiles": "CCCCN(C(=O)c1c(C)noc1C)c1c(N)n(CCC)c(=O)[nH]c1=O", "inhibition": -2.29}, {"smiles": "Cc1ccc(/C=C/C(=O)Nc2ccc(S(=O)(=O)Nc3onc(C)c3C)cc2)cc1", "inhibition": -4.61}]}]}
